This is part of a sample that, as a whole, favours compounds with a hit. Of some 83,000 tested, about 20% had one in any assay.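 Treatment: one concentration, 48 hours, 96-well format. Scoring: percent growth, with anything below 10 considered active.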 Activity calls are given as the source filed them.
How the values were obtained:
Test in all cases: NCI-60 one-dose screen, 48 h (100 = growth as untreated, 0 = no growth, -100 = all killed)
Conditions in all cases: 10 µM unless noted
[1] = tested on: RPMI-8226 leukemia
[2] = tested on: OVCAR-8 ovarian
[3] = tested on: OVCAR-5 ovarian
[4] = tested on: OVCAR-4 ovarian
[5] = tested on: IGROV1 ovarian
[6] = tested on: OVCAR-3 ovarian
[7] = tested on: HS 578T breast
[8] = tested on: NCI/ADR-RES ovarian
[9] = tested on: T-47D breast

Measured: growth

O=C1/C(=C/c2cccc(O)c2)COc2ccc(O)cc21
inactive: [2] 68.7% | [3] 105% | [4] 98.1% | [5] 78.1% | [6] 55.5% | [7] 101% | [8] 96.7% | [9] 86.8%
active: [1] -10.6%

Cc1cccc2c(=O)c3c(sc12)c(N1CCNCC1)nc1ccccc13
active: [1] 7.41%
inactive: [2] 83.9% | [3] 90.2% | [4] 73.9% | [5] 33.6% | [6] 63.7% | [7] 73% | [8] 83.1% | [9] 86.9%

COc1cc(C2CC(c3ccc(Nc4nc(NCCO)nc(N5CCOCC5)n4)cc3)=NN2c2cc(Cl)cc(Cl)c2)cc(OC)c1OC (configuration not stated)
inactive: [1] 33.4% | [2] 48.8% | [3] 74.4% | [4] 57.2% | [5] 55% | [6] 56.9% | [7] 22.6% | [8] 48.8% | [9] 41.4%

COC(=O)c1c2c(c(C)[n+]([O-])c1C)C(=O)C=C(NCc1ccc(F)c(F)c1)C2=O
active: [1] -6.01% | [2] -2.54% | [3] -83.1% | [4] -98.7% | [5] -67.3% | [6] -47.2% | [7] -20.4% | [8] -17.5% | [9] -42.5%

CCCN1C(=O)N(CCC)C2C1NN=c1s/c(=C3\C(=O)N(C(C)C)c4ccccc43)c(=O)n12 (configuration not stated)
inactive: [1] 61.2% | [2] 58.4% | [3] 76% | [4] 42.9% | [5] 41.5% | [7] 30.3% | [8] 44.5% | [9] 28.1%
active: [6] -15%

O=c1c(-c2nc3ccccc3[nH]2)cc2ccccc2n1Cc1cn(Cc2ccc(F)cc2)nn1
active: [3] -20.5% | [5] 9.95% | [6] 3.02% | [7] -6.42%
inactive: [1] 16.7% | [2] 28.5% | [4] 43.5% | [8] 31.7% | [9] 42.3%

CC(=O)c1ccc(NC(=O)Nc2ccc(S(=O)(=O)Nc3ccc(Cl)nn3)cc2)cc1
inactive: [1] 108% | [2] 98.7% | [3] 95.3% | [4] 110% | [5] 99.5% | [6] 108% | [7] 98.4% | [8] 103% | [9] 101%

OCCNc1nc(Nc2ccc(C3=NN(c4cc(Cl)cc(Cl)c4)C(c4ccc(C(F)(F)F)cc4)C3)cc2)nc(N2CCOCC2)n1 (configuration not stated)
inactive: [1] 71.7% | [2] 68.1% | [3] 95.3% | [4] 64% | [5] 93% | [6] 86.1% | [7] 62.8% | [8] 68.3% | [9] 64.1%

COc1cc(NC(=O)CCSc2nc3ccccc3c(=O)n2Cc2ccccc2)cc(OC)c1OC
inactive: [1] 56.9% | [2] 79.3% | [3] 91% | [4] 63.4% | [5] 99.4% | [6] 88.1% | [7] 77.3% | [8] 82.1% | [9] 78.1%

O=Cc1c(OCc2cnnn2CC(=O)Nc2ccc(Cl)cc2)ccc2ccccc12
inactive: [1] 105% | [2] 99.2% | [3] 94.8% | [4] 100% | [5] 96% | [6] 103% | [7] 101% | [8] 102% | [9] 104%

O=C(Cn1cc(COc2ncnc3c2cnn3-c2ccccc2)nn1)Nc1ccccn1
inactive: [1] 84.4% | [2] 92.5% | [3] 93.7% | [4] 92.7% | [5] 95.4% | [6] 100% | [7] 88.3% | [8] 91.5% | [9] 80.9%

COc1ccc(/C(C#N)=C/c2nc3c(N4CCOCC4)nc(Cl)nc3n2C)cc1OC
inactive: [2] 14.5% | [3] 33.3% | [7] 13.2% | [8] 11.7%
active: [1] -7.23% | [4] -25% | [5] 3.01% | [6] -86.1% | [9] -17.1%

CN1C(=O)N(C)C2Nn3c(s/c(=C\c4ccc(Cl)cc4Cl)c3=O)=NC21 (configuration not stated)
inactive: [1] 80.2% | [2] 69.3% | [3] 63.5% | [4] 67.6% | [5] 60.5% | [6] 30.7% | [7] 66.9% | [8] 35.6% | [9] 69.7%

O=c1c2cc(F)ccc2sc2c(NCCN3CCCC3)nc3ccccc3c12
inactive: [1] 33.9% | [2] 63% | [3] 72.1% | [4] 54.2% | [5] 61.7% | [6] 48.8% | [7] 56.8% | [8] 66.4% | [9] 61.9%

CN(C)CCNc1cc(-c2ccccc2)nc2ccccc12
active: [1] -8.18% | [2] -34.4% | [3] -39.7% | [4] -25% | [5] -64% | [6] -92.5% | [8] -1.85% | [9] -5.18%
inactive: [7] 11.1%

COc1ccc(Cn2cc(Cn3c(=O)c(-c4nc5ccccc5[nH]4)cc4ccccc43)nn2)c(OC)c1OC
inactive: [1] 16.1% | [2] 23.9% | [3] 19.1% | [5] 27% | [9] 29.7%
active: [4] 0.605% | [6] -32.5% | [7] -9.86% | [8] -2.32%

COC(=O)C1(C)CCC[C@]2(C)[C@H]3C[C@H]4C(C(C)C)=C[C@]3(CC[C@@H]12)[C@H]1[C@@H]4[C@@H](OCC#CCN2CCOCC2)CC[C@@H]1OCC#CCN1CCOCC1 (some centres not stated)
inactive: [1] 67.7% | [2] 83.2% | [3] 106% | [4] 64.7% | [5] 70.6% | [6] 86.3% | [7] 86.6% | [8] 74.9% | [9] 64.5%

COc1ccc2oc(=O)cc(Cn3cc(Cn4cnc5c4c(=O)n(C)c(=O)n5C)nn3)c2c1
inactive: [1] 103% | [2] 106% | [3] 94% | [4] 103% | [5] 104% | [6] 110% | [7] 97.8% | [8] 105% | [9] 94.1%

O=C(c1nc2ccccc2[nH]1)C1[C@@H](c2cccc(O)c2)C2CC3CCCCC3N2[C@@]12C(=O)Nc1cc(Cl)ccc12 (some centres not stated)
active: [1] 4.43%
inactive: [2] 52.5% | [3] 69.3% | [4] 34.4% | [5] 38.8% | [6] 42.5% | [7] 57.1% | [8] 85.2% | [9] 34.3%

Cc1sc2ncn(CC(=O)Nc3ccc(S(N)(=O)=O)cc3)c(=O)c2c1C
inactive: [1] 106% | [2] 96.5% | [3] 99.2% | [4] 108% | [5] 102% | [6] 108% | [7] 95.8% | [8] 105% | [9] 96.5%

Cc1ccc(N=NC2C(=O)N(c3ccc(Cl)cc3)N(c3ccc(Cl)cc3)C2=O)cc1
inactive: [1] 78.1% | [2] 98.2% | [3] 99.8% | [4] 102% | [5] 95.8% | [6] 93.3% | [7] 102% | [8] 98.9% | [9] 83.2%

Cc1ccc2sc3c(NCCCNCCO)nc4ccccc4c3c(=O)c2c1
active: [1] -16.5% | [9] -39.5%
inactive: [2] 22.4% | [3] 90.7% | [4] 60.4% | [5] 48.8% | [6] 26.6% | [7] 44.2% | [8] 72.6%

CC(C)Cn1c2c(c(=S)[nH]c1=O)CCC2
inactive: [1] 99.2% | [2] 101% | [3] 99.5% | [4] 101% | [5] 103% | [6] 111% | [7] 102% | [8] 106% | [9] 111%

NCCOc1ncccc1/C=C1\c2ccccc2-c2ccc([N+](=O)[O-])cc21
active: [1] -21.5% | [2] -13% | [3] -72.8% | [4] -69.2% | [5] -80.2% | [6] -77.7% | [7] -5.23% | [8] -45.4% | [9] -30.4%

COc1cc(/C=C2\CN(S(=O)(=O)c3ccccc3)C/C(=C\c3cc(CN4CCCC4)c(O)c(OC)c3)C2=O)cc(CN2CCCC2)c1O
inactive: [2] 19.2% | [4] 34.8% | [6] 11.1% | [7] 33.6% | [8] 92.7% | [9] 32.3%
active: [1] -13.3% | [3] -9.14% | [5] -27.6%

O=Cc1c(OCc2cnnn2CC(=O)Nc2ccc(Br)cc2)ccc2ccccc12
inactive: [1] 104% | [2] 96.1% | [3] 95% | [4] 97% | [5] 85.9% | [6] 97.2% | [7] 85.1% | [8] 90.5% | [9] 78.7%

O=C1C(=O)c2c(ccc3ccccc23)-c2ccccc21
active: [1] 4.32% | [2] 2.95% | [3] -22.4% | [4] -95.3% | [5] -21.4% | [6] -25.5% | [7] -8.76% | [8] -1.89% | [9] -48.6%

COc1ccc(C2C3=C(COC3=O)N(CCO)c3cc4c(cc32)CCC4)cc1OC (configuration not stated)
active: [6] -18.6%
inactive: [1] 33.4% | [2] 26.7% | [3] 57.3% | [4] 28.3% | [5] 24.2% | [7] 21.1% | [8] 31.3% | [9] 22.6%

From PubChem BioAssay (NCI)
